For 40 compounds, Potency and activity change, negative = inhibition results are on record in PubChem BioAssay (NCATS).

Inconclusive results are not listed. A call without a number means that no potency is given here. Values without a mark were called inactive. The source made the active and inactive calls. Calls come from the whole dose curve; as a rule, active = well fitted inhibition curve with a large enough effect; inconclusive = small, poorly fitted or top-dose-only effect; inactive = no such curve, though single readings can be large or run the other way.

This assay concerns the target Retinaldehyde dehydrogenase 3 (Homo sapiens) (UniProt P47895). Put plainly: qHTS for Inhibitors of the Aldehyde Dehydrogenase Family (ALDH1A3) Primary screen (AID 2061315). Particulars: ALDH inhibition qHTS; series mostly up to 56 µM. (Quantitative high-throughput screening tests each substance at several concentrations.)
Consider `CNC(C)C(=O)NC(C(=O)N1CCCC1C(=O)Nc1cccc2ncccc12)C(C)C` (stereo not given), for which the Potency entry is “inactive”.

As to `CC1CC2OC3(OC2C(C)(C)O)C1C1(C)CCC24CC25CCC(O[C@@H]2OC[C@@H](O)[C@H](O)[C@H]2O)C(C)(C)C5CC=C4C1(C)C3O` (stereo not given in full), the Potency entry was “inactive”. Consider `COc1cc(/C=C/C(=O)OC[C@H]2O[C@@](CO)(O[C@H]3O[C@H](CO)[C@@H](O)[C@H](O)[C@H]3O)[C@@H](OC(=O)/C=C/c3ccc(O)c(OC)c3)[C@@H]2O)ccc1O`, for which the Potency result was “inactive”. In the case of `CN1C(=O)N(c2cc(Cl)cc(Cl)c2)C(=O)[C@@]1(C)Cc1ccc(Br)cc1`, the Potency result was “inactive”. On the same count and under the same terms, the same measure for `COCC(=O)N1CCc2cc(-c3csc(NC(=O)c4cc(OC)cc(OC)c4)n3)ccc21`: “inactive”; for `CC1(C)CC[C@]2(C(=O)O[C@@H]3O[C@H](CO)[C@@H](O)[C@H](O)[C@H]3O)CC[C@]3(C)C(=CCC4[C@@]5(C)CC[C@H](O[C@@H]6O[C@H](C(=O)O)[C@@H](O)[C@H](O)[C@H]6O)[C@@](C)(CO)C5CC[C@]43C)C2C1` (stereo not given in full): “inactive”; for `COc1ccc(CN2CCN(C(c3ccc(F)cc3)c3ccc(F)cc3)CC2)c(OC)c1OC`: “inactive”. As to `CC(=O)OC1C=C(C(=O)O)C2(CO)CCC(C)C(C)(CCc3ccoc3)C2C1` (stereo not given), the Potency result is “inactive”. For the compound `C=C1CC2[C@]3(C)C(=C(O)C(=O)[C@@]2(C)[C@]2(C(=O)OC)C(=O)C(C)OC(=O)[C@@]12C)C(C)(C)C(=O)CC3O` (stereo not given in full), the Potency result is “inactive”. On the same count and under the same terms, the result for `OC[C@@]1(O)CO[C@H](OC[C@H]2O[C@@H](OC(CCCCc3ccc(O)cc3)CCc3ccc(O)cc3)[C@H](O[C@H]3OC[C@](O)(CO)[C@H]3O)[C@@H](O)[C@@H]2O)[C@@H]1O` (stereo not given in full) reads “inactive”; that for `Cc1occc(=O)c1O[C@@H]1O[C@H](COC(=O)CC(C)(O)CC(=O)O)[C@@H](O)[C@H](O)[C@H]1O` (stereo not given in full), “inactive”; that for `COC(=O)c1ccnc(-c2cc(C(=O)NCCc3ccccc3)ccn2)c1`, “inactive”.

Regarding `C=C1CCC[C@]2(C)CC[C@@H](C(=C)C(=O)O)[C@H](O)[C@@H]12`, the Potency result was “inactive”. As to `O=C(/C=C/c1ccc(O)cc1)OC[C@]12O[C@H]1[C@@H](O)[C@@H]1C=CO[C@@H](O[C@@H]3O[C@H](CO)[C@@H](O)[C@H](O)[C@H]3O)[C@@H]12`, the Potency result was “inactive”. As to `CN1c2c(nc(N)[nH]c2=O)NC[C@@H]1CNc1ccc(C(=O)N[C@@H](CCC(=O)O)C(=O)O)cc1`, the Potency result was “inactive”. As for `CC(C)C1=CCC(C)(O)C(OC2OC(CO)C(O)C(O)C2O)C1` (stereo not given), the Potency result is “inactive”.

For the compound `C/C=C(/C)C(=O)OC1C(OC(C)=O)C23C(O)OC4(CCC5C6(C)CCC(OC7OC(C(=O)O)C(O)C(OC8OC(CO)C(O)C(O)C8OC8OC(C)C(O)C(O)C8OC8OCC(O)C(O)C8O)C7OC7OC(CO)C(O)C(O)C7O)C(C)(C)C6CCC5(C)C4(C)CC2OC(C)=O)C3CC1(C)C` (stereo not given), the activity change, negative = inhibition is 2.15% [at 11.2 µM]. For the compound `CC(=O)C1=CCC2C3CC=C4CC(O)CC(O)C4(C)C3C(O)CC12C` (stereo not given), the Potency entry is “inactive”.

`C[C@@H]1O[C@@H](O[C@@H]2[C@@H](O)[C@H](O[C@H]3[C@H](O[C@H]4CC[C@@]5(C)C(CC[C@]6(C)C5CC=C5[C@@H]7CC(C)(C)CC[C@]7(C(=O)O[C@@H]7O[C@H](CO)[C@@H](O)[C@H](O)[C@H]7O[C@@H]7O[C@@H](C)[C@H](O[C@@H]8O[C@@H](C)[C@H](O)[C@@H](O)[C@H]8O)[C@@H](O)[C@H]7O)CC[C@]56C)[C@@]4(C)CO)O[C@H](C(=O)O)[C@@H](O)[C@@H]3O)O[C@H](CO)[C@H]2O)[C@H](O)[C@H](O)[C@H]1O` (stereo not given in full): the activity change, negative = inhibition was -3.36% [at 11.2 µM].

Regarding `C[C@@H]1CC[C@]2(C(=O)O)CC[C@]3(C)C(=CCC4[C@@]5(C)CC[C@H](O)C(C)(C)C5C(O)C[C@]43C)[C@@H]2[C@]1(C)O` (stereo not given in full), the Potency entry was “inactive”. For the compound `CCOc1cccc(NC(=O)c2ccc(N3CCCC3)c(C(F)(F)F)c2)c1`, the Potency result was “inactive”. On to `CCC1CC2C(C)=CC3CCCCC3C2(C)C2(OC(=O)C(C)(O)OC2=O)O1` (stereo not given), for which the Potency entry was “inactive”.

Regarding `Cc1ccc(C)c(S(=O)(=O)n2cnc3ccccc32)c1`, the Potency result is “inactive”. Turning to `C=C1C(=O)O[C@@H]2[C@H]3C(C)=CC(=O)C3=C(C)CC[C@@H]12`, the Potency entry was “inactive”. On the same count and under the same terms, the result for `C/C(=C\CCC(C)CCO)C(=O)OC[C@H]1O[C@@H](O[C@@H]2OC=C(C(=O)O)[C@H]3CC[C@](C)(O)[C@@H]23)C(O)[C@@H](O)C1O` (stereo not given in full) reads “inactive”; that for `O=C(CCc1ccccc1)c1c(O)c([C@@H]2O[C@H](CO)[C@@H](O)[C@H](O)[C@H]2O)c(O)c([C@@H]2O[C@H](CO)[C@@H](O)[C@H](O)[C@H]2O)c1O`, “inactive”. With `C[C@H]1CCN2C[C@]34C[C@@]5(C(=O)Nc6c5ccc5c6OC=CC(C)(C)O5)C(C)(C)C3C[C@]12C(=O)N4C` (stereo not given in full), the Potency entry was “inactive”.

With `COC(=O)C1=COC(OC2OC(CO)C(O)C(O)C2O)C2C(C)C(OC(C)=O)C(OC(=O)c3ccccc3)C12` (stereo not given), the Potency entry is “inactive”. Consider `CCCCCCCOc1cc2c(cc1/C(C)=C/c1ccc(C(=O)O)cc1)C(C)(C)CCS2(=O)=O`, for which the Potency entry was “inactive”.

As for `COc1ccc(C2=CC(=O)OC2Cc2ccc(O)cc2)c(O)c1` (stereo not given), the Potency entry is “inactive”. On the same count and under the same terms, the same measure for `C=C(C)[C@@H]1CC[C@]2(C(=O)O)CC[C@]3(C)[C@H](CCC4[C@@]5(C)CCC(=O)C(C)(C)C5C(O)C[C@]43C)C12` (stereo not given in full): “inactive”. As to `OCC(CO[C@@H]1O[C@H](CO)[C@@H](O)[C@H](O)[C@H]1O)c1ccc2c(c1)OCO2` (stereo not given in full), the Potency entry is “inactive”. On to `C=CC(C)(O)CC/C=C(/C)COC(=O)C(C)C1CCC(C)(C=C)O1` (stereo not given), for which the Potency entry is “inactive”.

Take `CN(C)CC1CCn2c(c(C3=C(c4cn(C)c5ccccc45)C(=O)NC3=O)c3ccccc32)C1` (stereo not given): the Potency entry was “inactive”. Take `CC1(C)CC[C@@]2(C(=O)O[C@@H]3O[C@H](CO)[C@@H](O)[C@H](O)[C@H]3O)C(C1)C1=CCC3[C@@]4(C)CC[C@@H](O[C@@H]5O[C@H](C(=O)O)[C@@H](O[C@@H]6OC[C@@H](O)[C@H](O)[C@H]6O)[C@H](O[C@@H]6OC[C@](O)(CO)[C@H]6O)[C@H]5O)C(C)(C)C4CC[C@@]3(C)[C@]1(C)C[C@H]2O` (stereo not given in full): the Potency entry is “inactive”. Take `COC1CC/C=C(\C)C(=O)Nc2cc(O)cc(c2)CC(C)CC(OC)C(O)C(C)/C=C(\C)C1OC(N)=O` (stereo not given): the Potency result was “inactive”. Turning to `CC(=O)OC(C)(C)/C=C/C(=O)C(C)(O)C1C(O)CC2(C)C3CC=C(C(C)(C)C(=O)O)C(CC(=O)O)C3(C)C(=O)CC12C` (stereo not given), the Potency result was “inactive”. On to `C/C1=C\C[C@H](O[C@@H]2O[C@H](CO)[C@@H](O)[C@H](O)[C@H]2O)/C(C)=C/[C@H]2OC(=O)[C@H](C)[C@@H]2CC1`, for which the Potency result was “inactive”. For the compound `C[C@]12C=C[C@@]3(CCC4[C@](C)(CO)CCC[C@@]4(C)C3CC1)C2` (stereo not given in full), the Potency result was “inactive”. In the case of `COC(=O)C1(C)CCCC2(C)c3ccc(C(C)C)cc3C(O)C(O)C12` (stereo not given), the Potency entry is “inactive”.
